# CYP2C19 inh: blockers of cytochrome P450 2C19 activity – biochemical, luminescence, ADME assay, primary screen | P33261 | CYP2C19 Supersomes, luciferin-H EGE luminescence, 30 min | inhibition, % at 5 µM | actives 21% (n = 96,000) | AID 778, 2007;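 active = CYP2C19 inhibition above a set limit at 5 µM in the primary screen, cut at about 50% in these data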;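 also: plate controls were negative control wells for no effect and 2.5 mM tranylcypromine positive control for full effect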
# Target sequence (P33261 whole entry, looked up): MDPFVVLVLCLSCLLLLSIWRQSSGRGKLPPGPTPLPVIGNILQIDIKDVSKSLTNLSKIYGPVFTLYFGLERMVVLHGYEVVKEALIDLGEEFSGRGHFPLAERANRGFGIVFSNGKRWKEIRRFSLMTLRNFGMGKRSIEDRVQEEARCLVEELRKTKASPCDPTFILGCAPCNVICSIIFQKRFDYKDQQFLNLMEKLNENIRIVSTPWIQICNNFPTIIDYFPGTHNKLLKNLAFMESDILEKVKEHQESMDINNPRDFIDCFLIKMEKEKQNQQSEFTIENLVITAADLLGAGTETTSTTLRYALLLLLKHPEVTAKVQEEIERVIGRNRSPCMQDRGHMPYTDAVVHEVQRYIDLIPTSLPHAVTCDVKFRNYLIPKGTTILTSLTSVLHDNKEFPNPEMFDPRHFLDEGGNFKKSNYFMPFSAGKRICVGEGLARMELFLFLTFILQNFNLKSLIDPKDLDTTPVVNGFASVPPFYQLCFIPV
# CYP2C9 activ: human CYP2C9 activators, primary screen, biochemical, luminescence | Cytochrome P450 2C9 (Homo sapiens), P11712 | recombinant CYP2C9, luciferin-H conversion; stronger effect = higher value; factor 1 = untreated enzyme, 0 = blocked | activation factor at 5 µM | actives 1.4% (n = 96,000) | AID 1024, 2008;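 active = activation factor of 2 or more for CYP2C9 at a 5 µM dose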;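 also: 0 = sulfaphenazole-blocked wells and 1 = vehicle-only wells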
# sEH act: soluble epoxide hydrolase activators, primary screen, biochemical, human sEH. Bifunctional epoxide hydrolase 2 (Homo sapiens), P34913. purified human sEH enzymatic activity, activator screen. activation, % at 2 µM. actives 0.04% (n = 91,000); in the data active = activation above about 37%
# CYP2C9 inh: blockers of cytochrome P450 2C9 activity – biochemical, luminescence, ADME assay, primary screen. CYP2C9 Supersomes, luciferin-H conversion. P11712. actives 20% (n = 96,000). inhibition, % at 5 µM;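 active = blocking of liver enzyme CYP2C9 beyond about 50% at 5 µM, limit read from the data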
# sEH inhibitor: soluble epoxide hydrolase inhibitors, primary screen, biochemical, human sEH. Bifunctional epoxide hydrolase 2 (Homo sapiens), P34913. recombinant human sEH enzymatic activity assay. inhibition, % at 2 µM. actives 0.34% (n = 91,000); in the data active = inhibition above about 80%
# CYP2C19 activ: human CYP2C19 activators, primary screen, biochemical, luminescence; Cytochrome P450 2C19 (Homo sapiens), P33261; recombinant CYP2C19, luciferin-H EGE luminescence; stronger effect = higher value; 0 = fully inhibited enzyme, 1 = untreated enzyme; AID 1025, 2008; 96,000 tested, under 10 active; activation factor at 5 µM;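 active = activation factor of at least 2 at 5 µM in the primary screen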;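 also: 0 = wells with 2.5 mM tranylcypromine and 1 = vehicle-only wells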
# * = called active by the depositor; nt = not tested or not shown. This is a sample that favours compounds with a hit; in the whole collection about 27% have one here.
SMILES,CYP2C19 inh,CYP2C9 activ,sEH act,CYP2C9 inh,sEH inhibitor,CYP2C19 activ
CCOC(=O)C1CCN(CC(=O)Nc2cc(C)nn2-c2nc3ccccc3s2)CC1,5,0.5,-10,49,8,0.9
CC(=O)c1c(C(C)=O)c(C)n(NC(=O)c2ccccc2O)c1C,-12,0.1,-3,86*,5,1.1
O=C(CSc1ccc(Cl)cc1)N1CCC(c2nc3ccccc3s2)CC1,25,0.5,-14,54*,12,0.8
CC1=NC(=O)C(N=Nc2ccccc2C)N1c1ccccc1 (stereo unspecified),nt,nt,-5,nt,6,nt
CCOC(=O)c1c(NC(=O)CSc2n[nH]c(N)n2)sc(CC)c1C,50,0.2,nt,76*,nt,0.5
O=C(Nc1cc(C(F)(F)F)ccc1N1CCCC1)c1ccc2c(c1)OCO2,69*,0.2,-4,77*,5,0.3
CCOC(=O)C1CCN(Cc2cnc(Oc3ccc(OC)cc3)s2)CC1,8,0.9,4,12,-2,0.9
COc1ccc(C(=O)N2CCN(c3nnnn3-c3ccccc3)CC2)cc1OC,0,1,-1,2,0,1
Cc1ccc2ccc(C3C(=O)c4ccccc4C3=O)nc2c1,nt,nt,-4,nt,5,nt
O=C(COc1cnc2ccccc2n1)NCCC1=CCCCC1,55*,0.7,7,28,-9,0.5
O=S(=O)(N/N=C\c1c(F)cccc1Cl)c1ccc(Cl)cc1,81*,0.4,18,64*,-18,0.2
Cc1nc(N2CCOCC2)c(C#N)c(C)c1Br,56*,0.8,0,20,0,0.4
CN(c1ccccc1)S(=O)(=O)c1ccc(NC(=O)c2ccc(-c3ccccc3)cc2)cc1,62*,0.2,5,84*,-1,0.4
C=CCNC(=O)c1onc(CSc2ccc(F)c(F)c2)c1C(=O)O,44,0.2,3,77*,2,0.6
O=c1[nH]nc2n1CCCCC2,-2,1.1,16,-10,-14,1
O=C(CCN1C(=O)COc2ccccc21)NCc1cccnc1,nt,nt,3,nt,0,nt
COC(=O)c1ccc(OCC(O)CN2C(=O)NC(C)(C)C2=O)cc1 (stereo unspecified),38,0.9,5,14,-5,0.6
CCCc1cc(C(=O)OC)c(NC(=O)c2cc(C)on2)s1,nt,nt,0,nt,4,nt
COc1cc(C)ccc1S(=O)(=O)N1CCN(C23CC4CC(CC(C4)C2)C3)CC1,-5,1.3,-8,-25,8,1
CC(=O)N1CCN(c2ccccc2NC(=O)COc2cc(C)ccc2C(C)C)CC1,90*,0.1,1,94*,-3,0.1
CC(=O)C1=C(C)NC(SCSc2ccccc2)=C(C#N)C1c1cccnc1 (stereo unspecified),83*,0.3,12,66*,-10,0.2
Cc1nnc(NC(=O)c2ccc(C)c(S(=O)(=O)N3CCCCCC3)c2)s1,-4,1.1,-3,-9,-2,1
CCc1ccccc1NC(=O)COC(=O)C1CC(=O)N(c2ccc(F)cc2)C1 (stereo unspecified),10,1,-13,3,12,0.9
CCOC(=O)c1ccc(NC(=O)CCc2nc(-c3ccc(C)cc3)no2)cc1,70*,0.1,5,94*,-3,0.3
N#Cc1ccc(OCc2nnc(SCC(=O)c3ccccc3)n2-c2ccccc2)cc1,nt,nt,1,nt,4,nt
SMILES,CYP2C19 inh,CYP2C9 activ,sEH act,CYP2C9 inh,sEH inhibitor,CYP2C19 activ
CC(C(=O)O)n1nc2ccccc2n1 (stereo unspecified),-6,1,-3,-4,4,1.1
COc1ccc(N2CCN(C(CNS(=O)(=O)c3cccs3)c3cccnc3)CC2)cc1 (stereo unspecified),69*,0.4,-11,56*,12,0.3
Cc1c(Cl)cccc1-n1ccnc1SCC(=O)O,7,0.3,nt,67*,nt,0.9
CCOc1ccccc1NC(=O)c1ccc(S(=O)(=O)N2CCOCC2)cc1,4,1.3,-1,-27,2,1
COc1cc(C(c2nnnn2C(C)(C)C)N2CCN(C)CC2)cc(OC)c1OC (stereo unspecified),2,1.1,4,-13,-5,1
CCOC(=O)c1cc(OC(=O)c2ccccc2)n(-c2ccccc2)n1,27,1,-1,3,-2,0.7
CCC(=O)NC(=S)Nc1ccccc1C(F)(F)F,nt,nt,3,nt,-2,nt
Cc1nc2cc(-c3cccc(Cl)c3)nn2c(N2CCN(C(=O)c3ccco3)CC2)c1C,73*,0.1,nt,86*,nt,0.3
Cc1ccc(-c2cc(C(=O)n3cnc4ccccc43)c3ccccc3n2)cc1C,33,0.1,10,88*,-9,0.7
ONC=Nc1cccc2nonc12,2,0.9,-4,6,4,1
COc1ccc(Cl)cc1C(=O)Nc1ccccc1N1CCN(C(=O)C(C)C)CC1,68*,0.3,3,68*,-4,0.3
Cc1cc(NC(=O)c2cc(C3CC3)on2)n(-c2ccccc2)n1,24,0.9,16,13,-17,0.8
CC(c1ccco1)N(C(=O)C12CC3CC(CC(C)(C3)C1)C2)c1ccccn1 (stereo unspecified),42,0.8,9,23,-11,0.6
Cc1sc2ncnc(SCC(=O)NC3CC3)c2c1C,24,0.7,2,30,0,0.8
CC(C)CCN1C(=O)c2ccccc2C1C(=O)NCc1cccnc1 (stereo unspecified),62*,0.8,-7,19,4,0.4
Cc1ccc(Cn2c(SCC(=O)Nc3cc(C)on3)nc3ccccc3c2=O)cc1,27,1,-9,4,8,0.7
COC(=O)CSc1nc(C)c(C(C)=O)cc1C#N,-19,1.1,nt,-8,nt,1.2
COc1ccccc1NC(=O)c1ccc(NS(C)(=O)=O)cc1,8,3.3*,0,-233,2,0.9
CC(C)CN(CC(C)C)S(=O)(=O)N1CCC(C(=O)NCCN2CCOCC2)CC1,1,0.9,-11,10,11,1
COc1ccc2c(c1)C1(Nc3ccccc3-c3nc4ccccc4n31)C(=O)N2 (stereo unspecified),-12,0.7,18,25,-19,1.1
CC(C)C(=O)NC(=S)Nc1ccccc1C(F)(F)F,73*,0.4,13,63*,-16,0.3
O=C(OCn1cncn1)c1ccc(Cl)cc1Cl,50,0.6,-11,38,12,0.5
COc1ccc(CN2C(=O)NC3(CCCCCC3)C2=O)cc1F,88*,1.9,nt,-90,nt,0.1
Cc1cc(S(=O)(=O)N(Cc2ccc(F)cc2)CC2CCCO2)ccc1-n1cnnn1 (stereo unspecified),56*,0.9,-8,13,10,0.4
COC(=O)C(CCCCN1C(=O)C2C3C=CC(C3)C2C1=O)N1C(=O)C2C3C=CC(C3)C2C1=O (stereo unspecified),47,0.4,10,59*,-10,0.5
Cc1ccc(N(CC(=O)NC2CCCCC2)C(=O)c2ccc(C)s2)cc1,31,0.4,-80,60*,81*,0.7
